Reference: the supplement of paper PMC10849652
Of roughly 7,900 targets only a part is listed; those with a hit were picked by preference. About 0.6% of all pairs of compound and target were hits. Values without a mark were called inactive.

What was measured:
Assay in all cases: log2 fold change, soluble protein after heating vs DMSO (PISA); higher = thermal stabilisation; K562 cells, 10 uM, 30 min; active = over 0.2 and 3.5 SD of the protein, either way, in both replicates (recomputed)
[1] = compound: COC1=CC=C(C=C1)CN2C=CC3=C2C=C(C=C3)C(=O)NO
Procedure, shortened: (§1)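 K562 cells at 2×10^6 cells/mL were treated for 30 min with 10 μM compound, and aliquots were heated for 3 min over 48°C-58°C before pooling. Extraction used PBS with 0.5% NP-40 at 4°C, and soluble protein was the supernatant after 21,000xg for 90 min, measured by TMTpro 16plex LC-MS/MS with channel sums equalised. Thermal stability values, relative to control samples and from duplicates, are log2 fold changes.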

filanesib = compound: CON(C)C(=O)N1N=C(c2cc(F)ccc2F)S[C@@]1(CCCN)c1ccccc1 [filanesib]
Procedure, shortened: as §1

zotarolimus = compound: CO[C@H]1C[C@@H]2CC[C@@H](C)[C@@](O)(O2)C(=O)C(=O)N2CCCC[C@H]2C(=O)O[C@H]([C@H](C)C[C@@H]2CC[C@H](n3cnnn3)[C@H](OC)C2)CC(=O)[C@H](C)/C=C(\C)[C@@H](O)[C@@H](OC)C(=O)[C@H](C)C[C@H](C)/C=C/C=C/C=C/1C [zotarolimus]
Procedure, shortened: as §1

idasanutlin = compound: COc1cc(C(=O)O)ccc1NC(=O)[C@@H]1N[C@@H](CC(C)(C)C)[C@](C#N)(c2ccc(Cl)cc2F)[C@H]1c1cccc(Cl)c1F [idasanutlin]
Procedure, shortened: as §1

alisertib = compound: COc1cc(Nc2ncc3c(n2)-c2ccc(Cl)cc2C(c2c(F)cccc2OC)=NC3)ccc1C(=O)O [alisertib]
Procedure, shortened: as §1

[2] = compound: COc1cc2nc(-c3cc(F)ccc3O)nc(N[C@@H]3CNC[C@H]3C(C)(C)O)c2cc1OC
Procedure, shortened: as §1

gefitinib = compound: COc1cc2ncnc(Nc3ccc(F)c(Cl)c3)c2cc1OCCCN1CCOCC1 [gefitinib]
Procedure, shortened: as §1

[3] = compound: COc1cccc2cc(-c3nc([C@H]4CC[C@H](C(=O)O)CC4)n4ncnc(N)c34)[nH]c12
Procedure, shortened: as §1

lapatinib = compound: CS(=O)(=O)CCNCc1ccc(-c2ccc3ncnc(Nc4ccc(OCc5cccc(F)c5)c(Cl)c4)c3c2)o1 [lapatinib]
Procedure, shortened: as §1

pictilisib = compound: CS(=O)(=O)N1CCN(Cc2cc3nc(-c4cccc5[nH]ncc45)nc(N4CCOCC4)c3s2)CC1 [pictilisib]
Procedure, shortened: as §1

[4] = compound: CS(=O)(=O)c1ccc(-c2cnc(N)c(C(=O)Nc3ccccc3)n2)cc1
Procedure, shortened: as §1

crizotinib = compound: C[C@@H](Oc1cc(-c2cnn(C3CCNCC3)c2)cnc1N)c1c(Cl)ccc(F)c1Cl [crizotinib]
Procedure, shortened: as §1

[5] = compound: C[C@@H]1COCCN1C2=NC(=NC(=C2)C3(CC3)S(=O)(=O)C)C4=C5C=CNC5=CC=C4
Procedure, shortened: as §1

[6] = compound: C[C@H](C1=CC=C(C=C1)C(=O)NC2=C3C=CNC3=NC=C2)N
Procedure, shortened: as §1

duvelisib = compound: C[C@H](Nc1ncnc2nc[nH]c12)c1cc2cccc(Cl)c2c(=O)n1-c1ccccc1 [duvelisib]
Procedure, shortened: as §1

gandotinib = compound: Cc1cc(Nc2cc(CN3CCOCC3)c3nc(C)c(Cc4ccc(Cl)cc4F)n3n2)n[nH]1 [gandotinib]
Procedure, shortened: as §1

tozasertib = compound: Cc1cc(Nc2cc(N3CCN(C)CC3)nc(Sc3ccc(NC(=O)C4CC4)cc3)n2)n[nH]1 [tozasertib]
Procedure, shortened: as §1

[7] = compound: Cc1cc(SCc2sc(-c3ccc(C(F)(F)F)cc3)nc2C)ccc1OCC(=O)O
Procedure, shortened: as §1

doramapimod = compound: Cc1ccc(-n2nc(C(C)(C)C)cc2NC(=O)Nc2ccc(OCCN3CCOCC3)c3ccccc23)cc1 [doramapimod]
Procedure, shortened: as §1

ispinesib = compound: Cc1ccc(C(=O)N(CCCN)[C@@H](c2nc3cc(Cl)ccc3c(=O)n2Cc2ccccc2)C(C)C)cc1 [ispinesib]
Procedure, shortened: as §1

UniProt Q99943, sequence (Q99943 whole entry, looked up): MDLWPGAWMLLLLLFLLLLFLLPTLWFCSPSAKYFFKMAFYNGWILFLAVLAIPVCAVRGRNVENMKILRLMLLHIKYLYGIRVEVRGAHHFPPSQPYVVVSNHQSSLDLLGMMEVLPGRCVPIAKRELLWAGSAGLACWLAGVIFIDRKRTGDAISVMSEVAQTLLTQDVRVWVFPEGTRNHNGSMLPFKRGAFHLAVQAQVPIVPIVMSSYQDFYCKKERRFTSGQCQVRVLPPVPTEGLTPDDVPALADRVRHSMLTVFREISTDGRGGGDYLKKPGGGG
UniProt P54709, sequence (P54709 whole entry, looked up): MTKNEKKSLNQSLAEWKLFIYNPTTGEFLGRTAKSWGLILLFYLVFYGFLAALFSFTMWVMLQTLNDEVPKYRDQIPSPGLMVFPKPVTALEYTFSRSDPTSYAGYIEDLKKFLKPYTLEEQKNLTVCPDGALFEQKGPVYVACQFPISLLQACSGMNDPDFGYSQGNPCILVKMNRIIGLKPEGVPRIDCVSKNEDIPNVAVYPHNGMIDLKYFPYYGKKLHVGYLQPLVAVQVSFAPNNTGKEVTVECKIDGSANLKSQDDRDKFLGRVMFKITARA
UniProt P04114, sequence (P04114 whole entry, looked up): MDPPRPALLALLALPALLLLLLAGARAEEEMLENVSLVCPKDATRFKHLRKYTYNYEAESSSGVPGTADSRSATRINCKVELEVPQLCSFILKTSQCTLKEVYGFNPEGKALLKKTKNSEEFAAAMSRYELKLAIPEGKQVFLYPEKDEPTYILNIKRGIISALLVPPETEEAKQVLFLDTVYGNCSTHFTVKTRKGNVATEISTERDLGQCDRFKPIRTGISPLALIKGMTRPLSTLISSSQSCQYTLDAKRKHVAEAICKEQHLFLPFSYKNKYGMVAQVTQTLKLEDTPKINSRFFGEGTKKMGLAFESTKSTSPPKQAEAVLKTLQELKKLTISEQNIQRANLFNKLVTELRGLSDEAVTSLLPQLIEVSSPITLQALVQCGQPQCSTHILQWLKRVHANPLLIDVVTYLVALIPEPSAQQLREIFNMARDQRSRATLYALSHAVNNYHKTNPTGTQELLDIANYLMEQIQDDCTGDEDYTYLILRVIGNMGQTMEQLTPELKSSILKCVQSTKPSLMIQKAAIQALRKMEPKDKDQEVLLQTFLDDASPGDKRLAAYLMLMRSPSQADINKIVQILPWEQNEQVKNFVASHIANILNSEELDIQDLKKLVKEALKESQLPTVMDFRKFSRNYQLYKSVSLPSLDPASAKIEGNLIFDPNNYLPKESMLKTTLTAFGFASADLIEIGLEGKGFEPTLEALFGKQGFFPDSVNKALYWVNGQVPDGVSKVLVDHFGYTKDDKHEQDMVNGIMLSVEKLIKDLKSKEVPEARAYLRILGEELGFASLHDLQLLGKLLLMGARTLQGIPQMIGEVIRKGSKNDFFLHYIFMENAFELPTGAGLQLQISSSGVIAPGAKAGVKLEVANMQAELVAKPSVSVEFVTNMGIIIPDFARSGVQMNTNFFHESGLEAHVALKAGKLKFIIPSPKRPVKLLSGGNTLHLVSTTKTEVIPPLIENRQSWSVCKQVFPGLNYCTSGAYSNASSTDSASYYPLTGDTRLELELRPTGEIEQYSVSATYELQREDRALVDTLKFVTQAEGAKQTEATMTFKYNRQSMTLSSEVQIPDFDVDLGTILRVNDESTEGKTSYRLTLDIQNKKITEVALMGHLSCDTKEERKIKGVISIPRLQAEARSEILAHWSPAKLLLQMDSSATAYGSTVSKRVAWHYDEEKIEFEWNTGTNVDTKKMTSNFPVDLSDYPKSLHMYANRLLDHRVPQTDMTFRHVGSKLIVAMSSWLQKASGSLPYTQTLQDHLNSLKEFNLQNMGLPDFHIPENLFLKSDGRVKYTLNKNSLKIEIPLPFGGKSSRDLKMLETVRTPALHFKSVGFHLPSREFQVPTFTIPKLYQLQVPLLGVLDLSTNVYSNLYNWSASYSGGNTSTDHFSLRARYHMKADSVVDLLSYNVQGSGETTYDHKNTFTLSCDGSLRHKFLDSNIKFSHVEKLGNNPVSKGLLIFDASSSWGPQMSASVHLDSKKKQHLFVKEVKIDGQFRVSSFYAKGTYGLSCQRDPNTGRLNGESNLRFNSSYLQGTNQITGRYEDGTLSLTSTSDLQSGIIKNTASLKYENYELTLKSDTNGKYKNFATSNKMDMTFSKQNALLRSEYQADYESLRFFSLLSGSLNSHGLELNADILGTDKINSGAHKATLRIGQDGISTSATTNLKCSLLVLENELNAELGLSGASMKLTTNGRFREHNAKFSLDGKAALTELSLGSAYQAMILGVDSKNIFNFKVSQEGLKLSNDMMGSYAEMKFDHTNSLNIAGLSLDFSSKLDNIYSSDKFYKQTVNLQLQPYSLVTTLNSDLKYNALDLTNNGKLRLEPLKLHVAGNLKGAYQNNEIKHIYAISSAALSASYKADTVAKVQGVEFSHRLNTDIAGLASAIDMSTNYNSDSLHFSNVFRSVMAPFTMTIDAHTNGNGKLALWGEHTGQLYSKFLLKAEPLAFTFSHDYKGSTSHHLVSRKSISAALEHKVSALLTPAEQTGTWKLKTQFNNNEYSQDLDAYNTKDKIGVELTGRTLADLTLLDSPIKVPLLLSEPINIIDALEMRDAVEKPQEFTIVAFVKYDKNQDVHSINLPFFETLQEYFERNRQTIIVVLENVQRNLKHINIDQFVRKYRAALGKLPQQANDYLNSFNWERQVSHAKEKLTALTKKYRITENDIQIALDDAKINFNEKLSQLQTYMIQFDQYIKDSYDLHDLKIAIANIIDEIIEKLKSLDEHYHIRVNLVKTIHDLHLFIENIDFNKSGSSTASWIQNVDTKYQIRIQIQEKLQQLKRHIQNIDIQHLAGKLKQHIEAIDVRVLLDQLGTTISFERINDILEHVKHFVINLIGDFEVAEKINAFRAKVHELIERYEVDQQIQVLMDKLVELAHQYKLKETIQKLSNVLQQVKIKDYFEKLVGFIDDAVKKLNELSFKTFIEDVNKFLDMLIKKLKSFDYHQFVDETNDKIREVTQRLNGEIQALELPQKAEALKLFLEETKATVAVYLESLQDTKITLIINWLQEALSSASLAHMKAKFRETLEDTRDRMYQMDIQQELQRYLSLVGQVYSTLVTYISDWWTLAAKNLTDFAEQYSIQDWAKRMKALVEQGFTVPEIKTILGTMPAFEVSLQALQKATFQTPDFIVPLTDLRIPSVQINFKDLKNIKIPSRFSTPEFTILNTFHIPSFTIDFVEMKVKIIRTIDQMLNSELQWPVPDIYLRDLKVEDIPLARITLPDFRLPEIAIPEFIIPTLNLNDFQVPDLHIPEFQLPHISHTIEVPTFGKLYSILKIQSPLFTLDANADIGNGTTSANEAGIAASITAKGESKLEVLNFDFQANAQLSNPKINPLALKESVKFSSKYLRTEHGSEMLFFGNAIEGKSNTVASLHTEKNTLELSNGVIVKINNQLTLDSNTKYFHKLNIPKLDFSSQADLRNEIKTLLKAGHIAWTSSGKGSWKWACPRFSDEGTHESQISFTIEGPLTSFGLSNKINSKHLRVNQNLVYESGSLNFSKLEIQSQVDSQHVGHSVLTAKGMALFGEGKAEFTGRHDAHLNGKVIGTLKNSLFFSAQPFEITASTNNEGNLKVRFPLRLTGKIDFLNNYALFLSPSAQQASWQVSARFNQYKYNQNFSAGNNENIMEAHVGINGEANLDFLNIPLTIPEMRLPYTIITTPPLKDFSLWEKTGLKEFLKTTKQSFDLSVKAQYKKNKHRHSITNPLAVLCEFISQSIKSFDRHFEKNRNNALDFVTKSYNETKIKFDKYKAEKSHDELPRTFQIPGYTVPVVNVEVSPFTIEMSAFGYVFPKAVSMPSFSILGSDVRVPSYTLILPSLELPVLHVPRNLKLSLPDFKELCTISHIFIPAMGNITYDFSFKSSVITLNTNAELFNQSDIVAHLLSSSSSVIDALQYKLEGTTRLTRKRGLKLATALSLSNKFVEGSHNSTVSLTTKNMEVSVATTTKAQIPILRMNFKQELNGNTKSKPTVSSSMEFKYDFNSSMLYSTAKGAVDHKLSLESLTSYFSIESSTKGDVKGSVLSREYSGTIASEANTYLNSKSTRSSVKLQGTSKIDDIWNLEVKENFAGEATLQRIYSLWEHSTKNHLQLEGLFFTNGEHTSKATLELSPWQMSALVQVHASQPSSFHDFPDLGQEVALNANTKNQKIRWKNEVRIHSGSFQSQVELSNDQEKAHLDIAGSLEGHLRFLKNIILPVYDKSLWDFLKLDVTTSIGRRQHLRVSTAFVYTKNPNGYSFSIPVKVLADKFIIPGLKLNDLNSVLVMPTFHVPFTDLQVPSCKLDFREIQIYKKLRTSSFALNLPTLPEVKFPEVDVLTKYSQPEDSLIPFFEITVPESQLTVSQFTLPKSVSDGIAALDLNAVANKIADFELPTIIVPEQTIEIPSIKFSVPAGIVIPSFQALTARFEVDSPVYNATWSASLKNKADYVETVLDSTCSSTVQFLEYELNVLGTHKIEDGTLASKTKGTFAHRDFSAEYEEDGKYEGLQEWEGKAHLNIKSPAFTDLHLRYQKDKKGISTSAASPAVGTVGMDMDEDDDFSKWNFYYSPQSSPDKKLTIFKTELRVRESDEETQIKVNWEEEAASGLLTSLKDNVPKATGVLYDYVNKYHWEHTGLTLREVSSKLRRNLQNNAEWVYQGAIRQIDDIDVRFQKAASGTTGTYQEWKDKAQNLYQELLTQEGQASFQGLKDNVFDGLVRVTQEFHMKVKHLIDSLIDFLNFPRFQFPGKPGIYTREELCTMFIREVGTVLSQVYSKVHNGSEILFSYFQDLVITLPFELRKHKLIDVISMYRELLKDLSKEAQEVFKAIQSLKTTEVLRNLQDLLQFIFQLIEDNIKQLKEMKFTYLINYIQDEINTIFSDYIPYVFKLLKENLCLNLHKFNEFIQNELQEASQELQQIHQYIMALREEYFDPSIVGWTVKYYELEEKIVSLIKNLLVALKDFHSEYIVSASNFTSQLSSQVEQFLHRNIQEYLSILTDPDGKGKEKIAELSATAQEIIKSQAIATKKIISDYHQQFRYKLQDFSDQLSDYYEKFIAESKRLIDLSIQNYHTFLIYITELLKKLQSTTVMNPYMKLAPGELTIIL

Row | Target | log2 fold change [1] | log2 fold change (filanesib) | log2 fold change (zotarolimus) | log2 fold change (idasanutlin) | log2 fold change (alisertib) | log2 fold change [2] | log2 fold change (gefitinib) | log2 fold change [3] | log2 fold change (lapatinib) | log2 fold change (pictilisib) | log2 fold change [4] | log2 fold change (crizotinib) | log2 fold change [5] | log2 fold change [6] | log2 fold change (duvelisib) | log2 fold change (gandotinib) | log2 fold change (tozasertib) | log2 fold change [7] | log2 fold change (doramapimod) | log2 fold change (ispinesib)
1 | APOB (UniProt P04114) | 0.034 | -0.86 (active) | -0.013 | -0.039 | 0 | -0.384 | -0.129 | 0.164 | -0.352 | 0.078 | 0.066 | -0.443 | 0.083 | -0.203 | 0.003 | -0.198 | -0.085 | 0.007 | -0.288 | -0.55 (active)
2 | ABHD16A (UniProt O95870) | 0.051 | 0.067 | 0.204 | -0.042 | -0.049 | 0.347 (active) | 0.158 | -0.039 | 0.235 | 0.018 | -0.012 | 0.277 | 0.029 | 0.033 | 0.014 | 0.158 | -0.009 | 0.012 | 0.136 | 0.125
3 | ATG4B isoform 2 (UniProt Q9Y4P1) | -0.003 | -0.142 | 0.048 | -0.045 | -0.009 | -0.058 | 0.005 | -0.082 | -0.157 | -0.311 | 0.078 | -0.361 | 0.056 | -0.004 | -0.024 | -0.12 | -0.286 | 0.184 | 0.003 | -0.277
4 | ACTR1B (UniProt P42025) | 0.084 | 0.044 | -0.026 | -0.136 | -0.163 | 0.008 | 0.04 | 0.073 | -0.104 | 0.127 | 0 | -0.009 | 0.156 | 0.072 | 0.009 | -0.167 | 0.073 | -0.022 | 0 | 0.124
5 | AGO1 (UniProt Q9UL18) | -0.107 | -0.015 | -0.069 | 0.009 | 0.05 | -0.031 | -0.119 | -0.029 | 0.061 | -0.002 | -0.071 | -0.064 | -0.007 | 0.006 | -0.116 | 0.094 | -0.153 | 0.002 | -0.066 | 0.125
6 | AGPAT1 (UniProt Q99943) | -0.004 | 0.001 | -0.048 | -0.059 | -0.081 | 0.176 | 0.028 | 0.021 | 0.074 | 0.017 | 0.017 | 0.187 | 0.043 | -0.018 | 0.041 | -0.106 | 0.012 | 0.014 | 0.019 | 0.096
7 | ACIN1 (UniProt Q9UKV3) | 0.019 | 0.073 | 0.028 | 0.099 | -0.082 | -0.062 | 0.041 | 0.006 | 0.034 | 0.03 | -0.011 | -0.014 | 0.068 | -0.12 | 0.005 | 0.01 | -0.003 | 0.002 | 0.029 | 0.007
8 | ATP1B3 (UniProt P54709) | 0.082 | 0.073 | -0.034 | 0.014 | -0.032 | 0.034 | 0.025 | 0.092 | -0.051 | -0.012 | 0.053 | 0.111 | 0.027 | -0.152 | 0.028 | -0.013 | -0.019 | -0.04 | -0.042 | 0.165
